Only a selection was taken, and hits are over-represented in it overall.
AMPAR-TARP mod = modulates AMPAR-stargazin complexes; hit rate 3.5% among 40,000; calls only at 30 µM; HEK293 GluA2+stargazin, membrane potential dye (FDSS), glutamate EC50; hits were called plate by plate, in both directions;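 active = any of four per-well response measures lying three or more SD from its plate-wide compound average, in either direction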
Target sequence (O88602 whole entry, looked up): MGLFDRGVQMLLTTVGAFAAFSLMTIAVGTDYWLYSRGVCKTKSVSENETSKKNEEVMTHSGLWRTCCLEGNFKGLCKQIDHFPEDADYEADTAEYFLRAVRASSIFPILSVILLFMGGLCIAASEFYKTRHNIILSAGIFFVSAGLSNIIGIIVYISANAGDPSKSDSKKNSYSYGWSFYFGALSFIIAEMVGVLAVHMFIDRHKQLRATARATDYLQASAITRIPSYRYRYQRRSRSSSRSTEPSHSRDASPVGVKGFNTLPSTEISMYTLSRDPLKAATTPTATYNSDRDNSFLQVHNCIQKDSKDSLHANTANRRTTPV
Target sequence (P19491 whole entry, looked up): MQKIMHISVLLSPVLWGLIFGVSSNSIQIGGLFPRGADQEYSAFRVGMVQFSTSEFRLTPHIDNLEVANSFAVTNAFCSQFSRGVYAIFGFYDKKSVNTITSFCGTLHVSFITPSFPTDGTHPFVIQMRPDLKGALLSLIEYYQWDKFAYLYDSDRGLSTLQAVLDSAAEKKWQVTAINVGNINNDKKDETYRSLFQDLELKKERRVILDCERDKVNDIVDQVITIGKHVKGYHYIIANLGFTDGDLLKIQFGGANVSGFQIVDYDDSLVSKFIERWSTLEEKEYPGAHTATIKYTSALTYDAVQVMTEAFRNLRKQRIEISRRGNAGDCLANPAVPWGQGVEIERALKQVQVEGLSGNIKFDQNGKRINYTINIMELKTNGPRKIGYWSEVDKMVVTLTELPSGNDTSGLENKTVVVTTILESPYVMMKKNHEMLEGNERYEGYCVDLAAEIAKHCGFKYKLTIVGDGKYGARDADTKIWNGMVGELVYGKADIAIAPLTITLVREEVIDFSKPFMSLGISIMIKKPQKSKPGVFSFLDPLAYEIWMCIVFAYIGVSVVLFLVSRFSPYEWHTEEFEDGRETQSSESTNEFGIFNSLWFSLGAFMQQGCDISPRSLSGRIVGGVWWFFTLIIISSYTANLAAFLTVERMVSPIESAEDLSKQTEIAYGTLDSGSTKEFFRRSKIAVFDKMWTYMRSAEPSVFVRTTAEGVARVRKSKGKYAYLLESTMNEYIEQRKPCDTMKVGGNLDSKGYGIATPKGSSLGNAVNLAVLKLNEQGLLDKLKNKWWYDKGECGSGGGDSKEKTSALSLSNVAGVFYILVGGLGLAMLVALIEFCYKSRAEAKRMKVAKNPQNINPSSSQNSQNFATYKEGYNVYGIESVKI
GIRK2 act = Activates human GIRK2-containing potassium channels. P48051. HEK293 GIRK2/NPY4 cells, thallium flux fluorescence. activation (% efficacy), % for hits at 37.5 µM. 34,000 tested, under 10 active. AID 1259324;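 active = primary screen hit, no activity in plain HEK293 cells, and in GIRK2-only cells above 5% efficacy rising with concentration; inactive = the rest, including fluorescent compounds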;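 note: efficacy is normalized control-subtracted fluorescence 15 s after thallium addition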
* hit, by the source's call; i = inactive; · = no result given; + = active, no number.

SMILES | AMPAR-TARP mod | GIRK2 act
CCc1cc(CC)n(-c2nc3c(c(=O)n(Cc4ccccc4)c(=O)n3C)n2CCOC)n1 | + | ·
COc1ccc(-c2nn(C)c(=O)c3ccccc23)cc1CNC(=O)COc1cccc(C)c1 | + | ·
COc1ccc(CCNc2cc(C)nc3c(-c4ccccc4OC)c(C)nn23)cc1OC | i | i
O=S(=O)(c1cccs1)N1CCN(Cc2nnnn2-c2ccc(F)cc2)CC1 | + | i
Cc1nc(-c2ccccc2)sc1C(=O)NCCn1nc(-c2cccnc2)ccc1=O | i | i
COc1cc(NS(=O)(=O)c2ccc(F)cc2)ccc1N1CCCCC1=O | i | i
COc1ccccc1-n1nnnc1SCC(=O)Nc1ccc(C(=O)O)cc1 | i | i
Cc1cc(N2CCN(c3ccc(O)cc3)CC2)nc(-n2cc([N+](=O)[O-])cn2)n1 | i | i
COc1cc(/C=C2\SC(=S)N(c3ccccc3)C2=O)ccc1OCC(=O)Nc1cccc(O)c1 | i | ·
Cc1ccc(Oc2ccc(N(C)C(=O)c3ccccc3C(F)(F)F)cc2)nn1 | i | i
COc1ccc2nc(N(CCN3CCOCC3)C(=O)c3nc4ccccc4s3)sc2c1 | i | i
CC(C)N(C)S(=O)(=O)c1ccc(C(=O)Nc2nc(-c3ccncc3)cs2)cc1 | + | i
CC(NC(=O)CCCc1nnc2c(=O)n(-c3ccc(Cl)cc3)ccn12)c1ccccc1 (centres undefined) | i | ·
O=S(=O)(Nc1cc(Cl)ccc1O)c1cc(Cl)ccc1Cl | + | i
CCCN(CCC)S(=O)(=O)c1ccc(C(=O)Nc2nnc(-c3cc(C)n(C)n3)o2)cc1 | i | i
O=C(Nc1nc2ccc([N+](=O)[O-])cc2s1)c1ccc(S(=O)(=O)N2CCCCC2)cc1 | i | ·
CCSc1nn(CC(=O)Nc2cccc(SC)c2)c(N)c1S(=O)(=O)c1ccc(C)cc1 | i | ·
CCOCCn1c(=O)c2c(nc3n2CC(C)CN3c2ccc(Br)cc2)n(C)c1=O (centres undefined) | i | ·
O=C(Nc1ccccc1[N+](=O)[O-])C1CCCN(c2ccc(-c3ccccc3)nn2)C1 (centres undefined) | + | i
Cc1cc(=O)[nH]c2cc(NC(=O)C3CCN(S(C)(=O)=O)CC3)ccc12 | · | i
O=C(c1ccccc1F)N1CCC(CNS(=O)(=O)C2CC2)CC1 | i | i
O=C(c1ccccc1F)N1CCC(Cn2cccn2)CC1 | i | i
COc1cccc(NC(=O)Cn2cccc(-c3nc(-c4ccc(Br)cc4)no3)c2=O)c1 | + | i
COc1cccc(/C=C2\Oc3cc(OC(=O)c4ccco4)ccc3C2=O)c1 | i | ·
Cc1nc(N2CCN(CCO)CC2)nc(Nc2ccc(F)cc2)c1[N+](=O)[O-] | + | i
SMILES | AMPAR-TARP mod | GIRK2 act
Cn1ccc(C(=O)N=c2sc3cc4c(cc3n2C)OCCO4)n1 | i | i
CC(c1ccccc1)n1c(N2CCCCCC2)nc2c1c(=O)n(C)c(=O)n2C (centres undefined) | + | i
CCOc1ccc2ccccc2c1C(=O)NCC1CCN(C(C)C)CC1 | · | i
Cn1cccc1CN(C(=O)COc1ccccc1F)C1CC1 | · | i
COc1cc(-c2ccc(=O)n(CC(=O)NCc3ccc(C)cc3)n2)cc(OC)c1OC | i | i
COc1ccccc1-c1nnc(NC(=O)c2cccc(OC)c2OC)o1 | i | ·
O=C(CSc1cc(N2CCN(c3ccccc3F)CC2)ncn1)NCc1cccs1 | i | i
CC(O)CNC(=O)C(=O)Nc1ccc([N+](=O)[O-])cc1 (centres undefined) | + | ·
Cc1ccc2nc(NC(=O)CSc3ccc(NC(=O)C(C)C)nn3)sc2c1 | i | i
COc1ccc(-c2c(NC(=O)c3cccs3)sc3ccccc3c2=O)cc1 | i | i
COc1ccc(OC)c(C(=O)N2CCNC(=O)C2C)c1 (centres undefined) | · | i
Cc1ccc(C)c(Sc2cc(N3CCC(C(=O)NCCN4CCCC4)CC3)ncn2)c1 | i | i
CC(C)S(=O)(=O)c1ccc(CC(=O)Nc2cc(-c3cccs3)nn2CCO)cc1 | i | i
O=C(Nc1cccc(C(F)(F)F)c1)N1CCC2(CC1)NC(=O)N(Cc1ccccc1)C2=O | + | i
O=C(NCC1CCN(C(=O)COc2ccccc2)CC1)Nc1cccc(C(F)(F)F)c1 | + | i
COc1ccc(S(=O)(=O)CCCC(=O)Nc2nc3c(s2)CSc2ccccc2-3)cc1 | i | i
COc1cc(/C=C/C(=O)NCCCn2cccc2)cc(OC)c1OC | + | i
COc1ccc(-n2ccnc(SCC(=O)Nc3c(C)cc(C)cc3C)c2=O)cc1 | i | ·
Cc1ccc(C(C)C)c(OCCCn2c(CCCO)nc3ccccc32)c1 | i | i
CCN(CC)C(=O)Oc1ccc2c(=O)c(-c3ccc(OC)c(OC)c3)c(C)oc2c1 | + | i
O=C(Nc1cccc(C(F)(F)F)c1)c1ccc(S(=O)(=O)NCc2cccs2)o1 | + | i
COc1ccccc1CCNC(=O)C(=O)c1cn(CC(=O)N2CCCCCC2)c2ccccc12 | i | ·
Cn1c(O)c(N=Nc2nc3c(c(=O)n(C)c(=O)n3C)n2Cc2ccccc2)c(=O)n(C)c1=O | + | ·
O=C(CCc1csc(NS(=O)(=O)c2ccc(F)cc2)n1)Nc1ccc(Cl)cc1 | + | i
O=C(Cn1c(=O)c(CNc2ccccc2)cc2cc3c(cc21)OCCO3)Nc1ccc2c(c1)OCCO2 | i | i
SMILES | AMPAR-TARP mod | GIRK2 act
COc1ccc(SCCC(=O)Nc2ccc3c(c2)C(=O)NC3=O)cc1 | + | i
Cc1cc(C)c2c(n1)nn1c(NCCc3ccccc3)cc(C)nc21 | i | i
O=C(CCCS(=O)(=O)c1ccccc1)Nc1nc2c(s1)CCc1ccccc1-2 | i | i
Cc1cc(C)c2c(n1)sc1c(=O)n(CC(=O)Nc3ccc(Cl)cc3)cnc12 | i | i
O=C(NCCc1c[nH]c2ccccc12)c1cc2n(n1)C(C(F)(F)F)CC(c1ccco1)N2 (centres undefined) | + | ·
C=CCN1C(=O)SC(CC(=O)Nc2ccc(NC(C)=O)cc2)C1=O (centres undefined) | i | i
Cc1ccc(C)c(C(=O)NCCC(O)c2cccs2)c1 (centres undefined) | i | i
O=C(Nc1ccc(F)cc1)Nc1cccc(-c2nc3cccnc3s2)c1 | i | i
O=S(=O)(c1ccccc1)N1CCN(c2ccc(Nc3ccncc3)nn2)CC1 | i | i
COc1cc(/C=C/c2ccc3cccc(O)c3n2)ccc1OCc1ccccc1 | i | ·
COc1ccc(-c2nsc(C(=O)N3CCC(C)CC3)c2N)cc1 | · | i
CCOC(=O)c1c(NC(=O)c2cc(C)nn2C)sc2c1CCN(CC)C2 | + | i
COc1ccc(NC(=O)Cn2cc(OC)c(=O)cc2CSc2ncccn2)c(OC)c1 | i | i
COc1ccc(Cl)cc1NC(=O)C(=O)NCC1(O)CCOCC1 | i | i
O=C(Cc1cccc2ccccc12)NCC1CCN(c2ncccn2)CC1 | i | i
COc1ccc(C(=O)Nc2nnc(-c3ccc(Br)s3)o2)cc1OC | + | i
CN(C1CC1)S(=O)(=O)c1ccc(C(=O)Nc2ccc3c(c2)OCO3)cc1 | + | i
COc1ccc(C)cc1NC(=O)c1ccc(=O)n(Cc2cc(C)ccc2C)c1 | i | i

Screening data as filed in PubChem BioAssay.
